From PubChem BioAssay
This is a sample that favours compounds with a hit; in the whole collection about 0.84% have one here.
SRC1 TRFRET art: TR-FRET detection interference compounds, primary screen, artefact control for PPARgamma SRC-1 recruitment agonists, biochemical, TR-FRET emission ratio; TR-FRET detection artefact counter-screen; stronger effect = higher value; 0.34% of 99,000 active; AID 1051, 2008; TR-FRET ratio at 8 µM; in the data active = TR-FRET ratio above about 2300
TR-FRET SRC-2 ct: TR-FRET signal artefacts, primary screen, artefact control for PPARgamma SRC-2 agonist project, biochemical; 0.4% of 200,000 active; AID 1049, 2008; TR-FRET ratio at 8 µM; TR-FRET artefact counter-screen; stronger effect = higher value; in the data active = TR-FRET ratio above about 2000
PPARg SRC2 recr: agonists of PPARg-SRC-2 recruitment, primary screen, biochemical, HTS | Peroxisome proliferator-activated receptor gamma (Homo sapiens), P37231 | PPARgamma LBD-SRC-2 recruitment | activation, % at 8 µM | 0.34% of 200,000 active;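 also: 0% = vehicle and 100% = reference agonist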
Target sequence (P37231 whole entry, looked up, the tested form may be a part): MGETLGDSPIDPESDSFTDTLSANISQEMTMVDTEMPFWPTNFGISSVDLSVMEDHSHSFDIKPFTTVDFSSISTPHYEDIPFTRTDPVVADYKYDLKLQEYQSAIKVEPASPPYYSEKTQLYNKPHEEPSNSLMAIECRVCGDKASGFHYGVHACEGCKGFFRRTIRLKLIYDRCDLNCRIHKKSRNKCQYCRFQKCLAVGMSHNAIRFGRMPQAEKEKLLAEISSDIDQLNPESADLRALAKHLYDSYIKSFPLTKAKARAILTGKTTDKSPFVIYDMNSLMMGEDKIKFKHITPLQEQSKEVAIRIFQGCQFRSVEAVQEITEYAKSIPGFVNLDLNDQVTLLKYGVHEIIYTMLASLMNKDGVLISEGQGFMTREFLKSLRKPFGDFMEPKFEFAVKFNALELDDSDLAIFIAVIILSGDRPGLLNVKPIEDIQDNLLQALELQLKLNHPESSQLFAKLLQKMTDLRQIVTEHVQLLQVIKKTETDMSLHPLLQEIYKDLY
SRC3 TRFRET art: TR-FRET detection interference compounds, artefact control for PPARgamma SRC-3 recruitment agonists, biochemical, TR-FRET ratio; TR-FRET artefact counter-screen, PPARgamma/SRC-3 format; stronger effect = higher value; TR-FRET ratio at 8 µM; 0.39% of 99,000 active; AID 1048, 2008; in the data active = TR-FRET ratio above about 2000
PPARg SRC1 recr: PPARgamma agonists recruiting SRC-1 coactivator, primary screen, biochemical; Peroxisome proliferator-activated receptor gamma (Homo sapiens), P37231; PPARgamma-SRC-1 coactivator recruitment biochemical assay; activation, % at 8 µM; 0.41% of 200,000 active; AID 631, 2007; in the data active = activation above about 19%;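 also: 0% = DMSO and 100% = reference agonist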
PPARg SRC-3 ag: PPARgamma agonists recruiting SRC-3 coactivator, primary screen, biochemical | biochemical PPARgamma/SRC-3 coactivator recruitment assay | Peroxisome proliferator-activated receptor gamma (Homo sapiens), P37231 | activation, % at 8 µM | AID 731, 2007 | 0.26% of 200,000 active; in the data active = activation above about 23%;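 also: 0% = DMSO and 100% = reference agonist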
PPARg SRC2 conf: agonists of PPARgamma SRC-2 coactivator recruitment, confirmation, biochemical, HTS; shares compounds with PPARg SRC-3 ag; biochemical SRC-2 recruitment by PPARgamma; activation, % at 8 µM; 52% of 790 active;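 also: 0% = vehicle alone and 100% = reference agonist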
PPARg SRC1 conf: PPARgamma agonists recruiting SRC-1 coactivator, confirmation, biochemical. PPARgamma–SRC-1 coactivator recruitment biochemical assay. shares compounds with PPARg SRC-3 ag. 43% of 790 active. activation, % at 8 µM; in the data active = activation above about 20%;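 also: 0% = vehicle wells and 100% = reference agonist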
PPARg SRC3 conf: PPARgamma-driven SRC-3 coactivator recruitment agonists, confirmation, biochemical. activation, % at 8 µM. biochemical PPARgamma-SRC-3 coactivator recruitment, agonist mode. AID 1301, 2008. 29% of 790 active. shares compounds with PPARg SRC-3 ag; in the data active = activation above about 24%;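 also: 0% = vehicle wells and 100% = reference agonist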
An asterisk follows results filed as active; / = no result given. Rule as the data show it, unless noted: active = activation above about 22%; inactive = the rest.

SMILES	SRC1 TRFRET art	TR-FRET SRC-2 ct	PPARg SRC2 recr	SRC3 TRFRET art	PPARg SRC1 recr	PPARg SRC-3 ag	PPARg SRC2 conf	PPARg SRC1 conf	PPARg SRC3 conf
CCCS(=O)(=O)N1CCN=C1SCc1cccnc1	1712	1519	6.6	1573	-1.0	-2.8	/	/	/
Cc1c(O)c2c3c(cccc3c1O)C(=O)N(c1ccccc1)C2=O	2683*	2078*	22.4*	2155*	24.5*	14.2	26.2*	16.2	19.0
Cc1ccc(S(=O)(=O)NCC(=O)OCC(=O)c2ccc(Br)s2)cc1	/	1836	55.1*	/	36.2*	66.2*	51.2*	31.7*	34.8*
Cc1cc(C2C(C#N)=C(N)SC(N)=C2C#N)c(C)s1	/	1825	25.2*	/	9.3	15.0	0.2	-4.2	1.6
CSc1oc(-c2ccccc2)nc1C(N)=O	/	1911	18.8	/	17.9	30.2*	27.3*	18.5	17.3
Clc1ccc(Cl)c2sc(N3CCCC3)nc12	/	1469	-5.9	/	2.3	-3.0	/	/	/
CCn1c(O)c(/C=C2\C=Nc3ccccc32)sc1=Nc1ccccc1	/	1406	4.5	/	1.2	6.4	/	/	/
CC(C)c1[nH]nc2c1C(Cc1ccccc1)C(C#N)=C(N)O2 (stereo not drawn)	/	1603	8.2	/	19.3*	-7.4	7.4	3.5	3.9
Oc1cc2c(cc1O)C1c3ccc(O)c(O)c3OCC1(O)C2 (stereo not drawn)	2256	1683	21.6	1777	27.1*	10.1	8.7	6.4	2.3
C=CCn1c(-c2cccc(Cl)c2)n[nH]c1=S	/	2008*	19.9	/	24.9*	27.8*	19.8	13.9	12.6
N#C/C(=C\c1ccccc1)C(=O)OCC(=O)N1CCCC1	1742	1618	-2.1	1449	3.7	1.6	/	/	/
COc1c(C)cc(Br)cc1C(=O)Nc1ccc(Cc2ccncc2)cc1	1522	1470	1.4	1459	-0.4	-1.4	/	/	/
COc1cccc(NC(=O)CSc2c3c(nc4ccccc24)CCCC3)c1	2392*	1718	21.1	2050	20.6*	12.8	21.9*	16.7	15.2
Cc1cc2ccccc2n1CCNC(=O)c1ccccc1	/	1939	7.2	/	2.9	6.8	/	/	/
CCOC(=O)N1CCC(NC(=O)CSc2cc(=O)n(CC)c3ccccc23)CC1	/	2762*	48.3*	/	55.2*	44.5*	37.9*	26.9*	24.6*
Cc1ccc(-c2nc3ccccc3c(=O)n2CCCN2CCOCC2)cc1	/	1786	7.8	/	13.3	8.6	/	/	/
O=C(COc1ccc2ccccc2c1)NCCNC(=O)COc1ccc2ccccc2c1	/	2532*	39.1*	/	38.1*	46.9*	52.5*	47.8*	34.3*
CCn1cc(C(=O)OCC(=O)Nc2ccc(C(C)C)cc2)c(=O)c2ccc(C)nc21	1631	1682	7.5	1486	8.8	6.2	/	/	/
Cc1ccc(C(=O)C2=C(O)C(=O)N(c3ncccn3)C2c2ccc(Cl)cc2)o1 (stereo not drawn)	/	2243*	38.1*	/	27.6*	42.6*	27.7*	20.9*	21.6
N#C/C(=C\c1ccc(N2CCOCC2)o1)c1nc2ccccc2[nH]1	/	1740	25.5*	/	25.2*	22.9	4.4	13.3	11.4
CC(C)(C)c1ccc(OCC(=O)Nc2ccc3c4c(cccc24)C(=O)NC3=O)cc1	2184	1795	13.9	1741	14.4	32.9*	13.0	13.6	10.4
COc1ccc(C(=O)CCC(C)(C)[N+](=O)[O-])cc1OC	1776	1512	-3.4	1603	-3.4	2.3	/	/	/
O=c1c2cn[nH]c2nc(SCc2cc(=O)n3cc(Br)ccc3n2)n1-c1ccc(Br)cc1	3354*	2457*	35.8*	2853*	32.7*	21.7	28.1*	18.6	20.4
Cc1ccccc1OCCOc1ccccc1C=C(C#N)C#N	2244	2050*	13.5	2057*	20.5*	12.4	20.6	16.9	12.7
CCn1c(SCC(=O)Nc2cc3oc4ccccc4c3cc2OC)nnc1-c1cccs1	/	1548	25.9*	/	5.4	11.6	4.8	0.0	2.2
SMILES	SRC1 TRFRET art	TR-FRET SRC-2 ct	PPARg SRC2 recr	SRC3 TRFRET art	PPARg SRC1 recr	PPARg SRC-3 ag	PPARg SRC2 conf	PPARg SRC1 conf	PPARg SRC3 conf
C=CCNC(=S)N1CCN(Cc2ccccc2)CC1	1644	1337	2.5	1630	-9.6	7.7	/	/	/
COc1ccc2c(Cl)c(C(=O)NN)sc2c1	/	1487	0.0	/	-0.8	3.4	/	/	/
COc1ccc([N+](=O)[O-])cc1NC(=O)c1ccc(Br)s1	2669*	2056*	16.6	2129*	22.0*	12.7	19.7	13.2	5.8
O=C(c1cc2nc(-c3ccc(F)cc3)cc(C(F)(F)F)n2n1)N1CCCCC1c1cccnc1 (stereo not drawn)	1679	1410	5.5	1640	0.6	3.7	/	/	/
CCn1c(=O)cc(SCC(=O)N2CCCCC2)c2ccccc21	/	2691*	48.4*	/	43.7*	52.2*	37.5*	22.9*	25.6*
Cc1ccc(C2=NC3(CCCCC3)NC2=S)cc1	1722	1697	-2.1	1567	-1.7	0.1	/	/	/
COc1ccc(OC)c(C2C(C(=O)c3cc4ccccc4o3)=C(O)C(=O)N2c2cc(C)on2)c1 (stereo not drawn)	/	2296*	22.2*	/	18.8*	15.0	28.4*	20.6*	16.5
CCOC(=O)c1ccc(S(=O)(=O)N2CCN(C(=O)c3cc(=O)c4ccccc4o3)CC2)cc1	1967	1646	1.3	1588	5.6	-1.3	/	/	/
O=C(Cc1ccccc1)Nn1c(O)c(/C=C2\C=Nc3ccccc32)sc1=S	2099	1652	23.9*	1630	14.2	13.6	6.9	6.6	7.6
CCn1c(=O)cc(SCC(=O)NCCN2CCN(Cc3ccccc3)CC2)c2ccccc21	/	3069*	62.8*	/	49.0*	70.2*	29.1*	15.8	18.4
CCn1c(SC(=O)NC2CCCCC2)nnc1-c1cccs1	/	1842	22.5*	/	23.7*	28.8*	21.5	19.3	14.4
CCC(CC)C(=O)Nc1nnc(-c2cccs2)s1	/	1582	8.5	/	11.8	13.4	/	/	/
